Cycloheximide cs – affects cycloheximide protein synthesis inhibition readout, counter-screen; AID 2314; max response, %; hit rate 12% among 300,000; cell reporter, cycloheximide protein synthesis inhibition counterscreen; in the data active = max response mostly above about 13%, no sharp cut-off; inactive = mostly below about 14%; note: read at 38.3 µM for the half of the compounds with a filed dose; 0% is about no effect
Pf growth 96h – P. falciparum growth inhibition at 96 hour, primary screen for plastid delayed-death inhibitors; P. falciparum luciferase reporter growth, 96 h; Potency, µM (doses to about 28.7 µM), inactives show top-dose activity change, negative = inhibition, usual class: inhibitors; AID 504834; hit rate 6.9% among 320,000; note: potency is the fitted concentration of half-maximal effect; % is set by controls: 0 for no effect and ±100 for the full control effect
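Delayed-death screen, second-generation endpoint: infected erythrocytes, 2% hematocrit, 0.05% parasitemia final; 96 hours at 37 C, 5% CO2; luciferase detection reagent; luminescence decrease equals reduced growth.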
Pf growth 48h – inhibits P. falciparum growth in the first generation, 48 h. P. falciparum luciferase growth in erythrocytes, 48 h. Potency, µM (top dose mostly 28.7 µM), without a hit: at the top dose activity change, negative = inhibition, actives largely listed as inhibitors. hit rate 5.9% among 310,000. AID 504832; note: potency is the fitted concentration of half-maximal effect; % is set by controls: 0 for no effect and ±100 for the full control effect
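First compound was added to culture medium, then infected red cells at 0.1% parasitemia and 2% hematocrit (final). After incubation at 37 C under 5% CO2, luciferase detection reagent was dispensed and light output recorded.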
Marburg entry inh – inhibitors of Marburg virus binding or cell entry | Marburg virus pseudotyped entry inhibition, cell reporter | AID 540276 | hit rate 1.8% among 300,000 | Potency, µM (highest dose often 37.8 µM), for inactives: at the highest dose activity change, negative = inhibition, most hits filed as inhibitors; calls by dose curve; tested in HEK293 cells; note: potency is the fitted concentration of half-maximal effect; % is set by controls: 0 for no effect and ±100 for the full control effect
Shiga toxin inh – blocks Shiga toxin action in Vero cells; Vero cells, Shiga toxin protein synthesis inhibition reporter; inhibition, % at 38.7 µM; hit rate 9.2% among 290,000; AID 2315; in the data active = inhibition mostly above about 28%, no sharp cut-off; inactive = mostly below about 43%; note: 0% is about no effect
Lassa entry inh – blocks Lassa virus binding to or entry into cells; Lassa virus pseudotype entry inhibition, cell reporter; hit rate 1.2% among 300,000; Potency, µM (titrated, usually from 37.9 µM), for the others: at the highest dose activity change, negative = inhibition, hits mostly inhibitors; calls by dose curve; tested in HEK293 cells; note: potency is the fitted concentration of half-maximal effect; % is set by controls: 0 for no effect and ±100 for the full control effect; nearly all actives have a fitted effect of over 50% in size
* = called active by the depositor; ? = inconclusive; . = not tested or not shown; [ ] = remark or other dose. The list is not random: actives were taken first. Their share in the collection is about 19%. Unless noted, calls come from the whole dose curve; as a rule, active = well fitted inhibition curve with a large enough effect; inconclusive = small, poorly fitted or top-dose-only effect, or another doubt; inactive = no such curve, though single readings can be large or run the other way.

SMILES	Cycloheximide cs	Pf growth 96h	Pf growth 48h	Marburg entry inh	Shiga toxin inh	Lassa entry inh
O=c1oc2ccc(C#CC3(O)CCCCC3)cc2cc1-n1cc(C2(O)CCCCC2)nn1	.	47%	22%	6%	.	.
COc1cc(/C=C(\C#N)C(=O)Nc2ccc(C(=O)O)cc2)ccc1OC(=O)c1cccc(F)c1	-6	?	15%	0%[46.1 µM]	-18	10%[46.1 µM]
CCCOc1ccc(OCCn2nc(C(=O)O)c3ccccc3c2=O)cc1	-2	-18%	-11%	6%[46.1 µM]	17	13%
CCN(CC)c1ccc(/C=N/N2CC(=O)NC2=S)cc1	.	3.7µM*	?	.	.	.
CN(C)CCN=Cc1c(O)n(Cc2ccc3c(c2)OCO3)c(=O)c2ccccc12	1	15%	92%	-19%[14.2 µM]	-4	-16%
Cc1ccc2c(c1)c1c(n2CC(O)CNC(CO)(CO)CO)CCCC1 (stereo unspecified)	-5	19%	.	.	-13	.
NC(=O)c1ccccc1NC(=O)c1ccccc1S(=O)(=O)c1ccccc1[N+](=O)[O-]	-3	?	16%	?	1	7%
CCn1cc(C(=O)N(C)CC(OC)OC)c(=O)c2cc(S(=O)(=O)N3CCOCC3)ccc21	-2	6.6µM*	16%	.	-3	.
CSc1nnc(-c2ccncc2)n1/N=C/c1cn(-c2ccccc2)nc1-c1ccc(Cl)cc1	5	0%	9.3µM*	?	3	12%
Cc1ccc(-c2nc(N3CCCC(C)C3)c3ccccc3n2)cc1 (stereo unspecified)	.	.	.	7%[46.1 µM]	.	-9%[46.1 µM]
O=C(C=Cc1cccnc1)c1ccccc1	.	.	.	13µM*	.	?
CCOC(=O)c1cc(C#N)c(N2CCN(C(=O)c3ccccc3)CC2)nc1C(F)(F)F	-2	10µM*	?	?	-15	11µM*
CCC(C)C(NC(=O)c1ccccc1NC(=O)c1ccc(C)cc1)C(=O)O (stereo unspecified)	55*	-3%	?	.	94*	.
COCCCNC(=O)C1CCN(S(=O)(=O)c2c(C)noc2/C=C\c2ccc(OC)cc2)CC1	-2	-10%	?	-7%	-15	0%
Cc1cc(C)c(NC(=S)N(C)C)cc1C	-4	0%	1%	.	36	.
CC(=O)C1=C(O)C(=O)N(c2ccc(O)cc2)C1c1ccc(C)cc1 (stereo unspecified)	0	0%	0%	6%[46.1 µM]	-12	-1%[46.1 µM]
CCOc1ccc(C(=O)OCC(=O)Nc2ccc3c(c2)OCCO3)cc1OC	.	-15%	10%	.	.	.
COc1cccc(OC)c1OC(=O)c1cnccn1	-6	31%	38%	10%[46.1 µM]	-2	.
COc1ccc(C[C@H]2CN3C(=NC[C@@H]3C(C)C)N2C[C@H](C)NC(=O)c2ccc(C)c(Br)c2)cc1	1	2.9µM*	?	.	-15	.
Cc1cccc2sc(N3CCN(C(=O)c4ccco4)CC3)nc12	.	.	.	.	.	16%[46.1 µM]
COc1ccccc1N1CCN(Cc2cc(=O)c(OCC(=O)Nc3ccccc3)co2)CC1	.	-6%	9.3µM*	?	.	?
Cc1ccc2nc(NC(=O)c3cc(=O)c4cc(C)c(C)cc4o3)sc2c1	.	.	.	8%[46.1 µM]	.	10%[46.1 µM]
CC(=O)c1ccc(OCC(C)C)c(CN2CCCCC2)c1	-10	3.7µM*	-3%	?	-25	-11%
COc1ccc(/C(C)=N\NC(=O)c2ccc3c(c2)OCO3)cc1OC	39*	107%	15%	.	49	.
O=C(NNC(=O)c1ccccc1Br)c1cccs1	26*	6%	69%	?	65*	11%[46.1 µM]
SMILES	Cycloheximide cs	Pf growth 96h	Pf growth 48h	Marburg entry inh	Shiga toxin inh	Lassa entry inh
COc1ccc(N(C)C(=O)c2nn(-c3ccc(C)cc3)c(=O)n(C)c2=O)c(OC)c1	.	.	.	.	.	-19%[46.1 µM]
CCOc1cccc(C(=O)Nc2cccc(C(=O)NC(C)(C)C)c2)c1	6	8%	-6%	-13%	-7	?
COc1ccc(-c2c[n+](CC(=O)c3cccs3)c3n2CCC3)cc1	1	?	2.3µM*	-17%	14	-11%
COc1cccc(N2CCN(C(=S)Nc3ccccc3OC)CC2)c1	-2	9.3µM*	-14%	15%	.	?
CCc1ccc2[nH]c3nc(C)cc(C)c3c(=O)c2c1	21*	0%	3.3µM*	9%	-4	?
CCCNC(=O)N1CCC(n2nccc2NC(=O)CCOc2ccccc2)CC1	0	?	6%	3%	-3	-4%
CC(=O)NCCC(=O)N1CCCC(C(=O)c2ccc3c4c(cccc24)CC3)C1 (stereo unspecified)	-1	-29%	9%	-6%[46.1 µM]	-10	?
Cc1ccccc1OCC(=O)NS(=O)(=O)c1ccc(Cl)cc1	-4	5.2µM*	-10%	30%	-4	4%
Nc1nnc(-c2ccccc2[N+](=O)[O-])o1	-2	-22%	-3%	1%	-9	?
O=C(NCCOc1ccccc1)c1cc(C(=O)NCCOc2ccccc2)cc([N+](=O)[O-])c1	-2	?	12µM*	-33%	10	?
CCOc1ccc(CCNC(=O)COC(=O)c2cc(OC)c(OC)c(OC)c2)cc1OCC	-3	-27%	?	.	-10	.
COc1ccccc1NC(=O)c1ccc2c(c1)C(=O)N(Cc1ccco1)C2=O	-4	?	8%	.	-16	.
COc1ccc(NC(=O)c2ccco2)cc1NC(=O)c1c(OC)cccc1OC	-3	2.3µM*	-6%	-2%	0	?
CCP(=O)(CC)C(C)(C)CP(=O)(c1ccccc1)c1ccccc1	33	0%	25%	10%	42	11%
Cc1ccccc1Cn1c(=N)n(CC(=O)c2ccco2)c2ccccc21	-4	15µM*	?	?	-20	-1%
CCCCCCCCCC[N+](C)(C)CC/C=C1/c2ccccc2Sc2ccc(Cl)cc21	-1	3.7µM*	.	.	21	.
CS(=O)(=O)Nc1ccc(C2=NN(S(C)(=O)=O)C(c3ccc4c(c3)OCO4)C2)cc1 (stereo unspecified)	30*	2.9µM*	148%	?	85*	12%
COCCNC(=O)C(=O)Nc1cc2c3c(c1)CC(=O)N3CCC2	-10	-9%	19%	.	12	.
O=C1NCC(COCc2ccccc2)O1 (stereo unspecified)	-1	5.2µM*	13%	?	-6	-3%
CC(C)(C)Sc1ccc([N+](=O)[O-])cc1C(=O)Nc1ccncc1	13	0.93µM*	?	4%[46.1 µM]	52*	15%
O=C(/C=C/c1cccnc1)c1cccc(O)c1	-2	-16%	-27%	?	-5	?
O=P(CCl)(Nc1ccccc1)C(Cl)(Cl)Cl (stereo unspecified)	-1	20%	2%	-12%[46.1 µM]	2	-14%
COc1ccc(CNC(=O)N2CCN(S(=O)(=O)c3ccccc3)CC2)cc1	0	26%	29%	-8%[46.1 µM]	-4	-18%
CC1CCN(C(=O)c2ccc(CS(=O)(=O)Cc3ccccc3)cc2)CC1	2	?	0%	-25%	-10	-22%
Cc1ccc(-c2cc(C(=O)NCc3ccccc3Cl)c3ccccc3n2)cc1C	.	.	.	.	.	5%[46.1 µM]
CCCCn1c(N)c(N(CC(C)C)C(=O)CSCC(=O)Nc2ccc(C)cc2)c(=O)[nH]c1=O	.	?	?	9%	.	0%
